Screens (PubChem BioAssay)
Compounds with a hit are over-represented: about 4.8% of the library has one in this group of screens.
AI-2 QS mod = modulators of Vibrio harveyi AI-2 quorum sensing system | Vibrio harveyi JMH597 AI-2 luminescence/OD600 ratio, 9 h; stronger effect = lower value; strain lacks LuxN and CqsS sensors; 0 = neutral-control median | activity change, % at 7.5 µM | 0.4% of 300,000 active; in the data active = activity change below about -75%, passing the limit was not always enough; inconclusive = no clear call, values can overlap the other calls;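 also: luminescence divided by OD600 gain over 9 h not by final OD600 alone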
SUMO Mot1 rescue = SUMOylation pathway inhibition by Mot1-301 growth rescue. S. cerevisiae Mot1-301 growth rescue, ATP luminescence, 38.5C; percent above DMSO median, 100 means doubled. growth rescue, % at 18.8 µM. 1% of 320,000 active. AID 2716;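 active = every valid replicate shows activation above 250% relative to neutral control wells; inactive = the rest, any valid replicate at or below 250%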
HIF activator = HIF pathway transcriptional activation; 0.32% of 300,000 active; activation, % at 7.5 µM (by protocol); U2OS HRE-luciferase reporter, luminescence; normalized: DMSO 0%, desferrioxamine 100%;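 active = mean activation of at least 10% of the iron chelator positive control signal, with at least half of replicates also reaching 10%; inconclusive = mean and replicate majority disagree about reaching 10%; inactive = mean and most replicates under 10%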
ALR H2O2 inh = blocks human ALR sulfhydryl oxidase activity; P55789; purified ALR, DTT oxidation, H2O2 HRP-luminol luminescence; 3.8% of 290,000 active; inhibition, % (no concentration beside the values); AID 485317;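 active = mean replicate inhibition above about 79%, with every replicate also reaching it, limit read from the data; inconclusive = only one of the two criteria met; inactive = mean below limit and not every replicate reaching it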
Target sequence (P55789 whole entry, looked up): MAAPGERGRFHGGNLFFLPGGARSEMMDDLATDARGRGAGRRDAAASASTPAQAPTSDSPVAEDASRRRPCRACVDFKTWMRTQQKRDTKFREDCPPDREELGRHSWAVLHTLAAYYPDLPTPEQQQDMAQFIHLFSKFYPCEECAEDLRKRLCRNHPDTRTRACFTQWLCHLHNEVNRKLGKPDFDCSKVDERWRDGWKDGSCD
Yeast Mot1 SUMO = inhibits SUMO pathway, affecting Mot1-301 yeast growth. shares compounds with SUMO Mot1 rescue. S. cerevisiae Mot1-301 galactose growth, ATP luminescence, 24 h; -100 = growth of slx-deleted rescue strain. growth activity, percent, % at 42 µM. 2,300 tested, under 10 active. AID 493004;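 active = Signal drops as the depositor expects, and the fitted half-maximal dose is no more than ten times the top valid tested dose; inconclusive = Poor fit, or a flat curve whose signal drops by 30% to 70%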;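 also: more negative values mean stronger growth rescue toward the control strain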
Hits are given with their value.

For COc1cc(C(=O)COC(=O)c2cc([N+](=O)[O-])ccc2N2CCOCC2)ccc1OC(F)F the results were SUMO Mot1 rescue 662, HIF activator inactive, ALR H2O2 inh inactive and Yeast Mot1 SUMO inactive.
Screening Cc1ccc(C(=O)NC(Cc2c[nH]c3ccccc23)C(=O)O)o1 (configuration not stated) returned AI-2 QS mod inactive, SUMO Mot1 rescue active, HIF activator inactive, ALR H2O2 inh inactive and Yeast Mot1 SUMO inactive.
For CCCC(=O)c1ccc(N2CCN(C(=O)c3ccc(Br)cc3)CC2)c(F)c1 the results were AI-2 QS mod inactive, SUMO Mot1 rescue inactive and HIF activator inactive.
For CC(C)(CNC(=O)c1cccs1)CNC(=O)c1cccs1 the results were AI-2 QS mod inactive, SUMO Mot1 rescue 667, HIF activator inactive, ALR H2O2 inh inactive and Yeast Mot1 SUMO inactive.
Screening CN(NC(=O)NN)c1ncc(C(F)(F)F)cc1Cl returned AI-2 QS mod inactive, SUMO Mot1 rescue inactive, HIF activator inactive and ALR H2O2 inh inactive.
`O=C(CSc1nccc(=O)[nH]1)c1cc2ccccc2o1` gave AI-2 QS mod inactive, SUMO Mot1 rescue 585.6, HIF activator inactive and Yeast Mot1 SUMO inactive.
Screening CCOC(=O)N1CCN(CC(=O)Nc2nnc(C(F)(F)F)s2)CC1 returned AI-2 QS mod inactive, SUMO Mot1 rescue inactive, HIF activator inactive and ALR H2O2 inh inactive.
For Cc1ccc(NC(=O)COc2ccc(N(C)C(=O)C(C)(C)C)cc2)cc1S(=O)(=O)N1CCCCC1 the results were SUMO Mot1 rescue inactive and ALR H2O2 inh inactive.
Screening Cc1ccsc1C(=O)NCCc1ccc(S(N)(=O)=O)cc1 returned AI-2 QS mod inactive, SUMO Mot1 rescue 765, HIF activator inactive, ALR H2O2 inh inactive and Yeast Mot1 SUMO inactive.
`O=C(CSc1nc(-c2ccccc2)nc2ccc(F)cc12)Nc1cccc(C(=O)O)c1` gave AI-2 QS mod inactive, SUMO Mot1 rescue 534.6, HIF activator inactive and Yeast Mot1 SUMO inactive.
`CC(=O)c1ccc(N(CC(=O)NC2CCCC2)C(=O)c2csnn2)cc1` gave AI-2 QS mod inactive, SUMO Mot1 rescue inactive, HIF activator inactive and ALR H2O2 inh inactive.
CC(C)(C)c1ccc(C(=O)NCCC(=O)N2CCN(c3ncccn3)CC2)cc1 was read as AI-2 QS mod inactive, SUMO Mot1 rescue 552, HIF activator inactive, ALR H2O2 inh inactive and Yeast Mot1 SUMO inactive.
For COc1ccc2nc(SCC(=O)NC3CCCC3)c(C)cc2c1 the results were AI-2 QS mod inactive, SUMO Mot1 rescue inactive, HIF activator inactive and ALR H2O2 inh inactive.
`COC(=O)c1[nH]c2cc(C)ccc2c1NC(=O)CN1CCN(c2ccccc2OC)CC1` gave AI-2 QS mod inactive, SUMO Mot1 rescue 492, HIF activator inactive, ALR H2O2 inh inactive and Yeast Mot1 SUMO inactive.
CCOc1ncccc1-c1nc(-c2cccs2)no1 was read as AI-2 QS mod inactive, SUMO Mot1 rescue 916, HIF activator inactive, ALR H2O2 inh inactive and Yeast Mot1 SUMO inactive.
Screening O=C(NCC1CCCO1)/C(=C\c1ccc(Cl)cc1)NC(=O)c1ccccc1 (configuration not stated) returned AI-2 QS mod inactive, SUMO Mot1 rescue inactive, HIF activator inactive and ALR H2O2 inh inactive.
`O=C(O)C1CCCN1C(=O)c1cncc(Br)c1` (configuration not stated) gave AI-2 QS mod inactive, SUMO Mot1 rescue active, ALR H2O2 inh inactive and Yeast Mot1 SUMO inactive.
CCOc1ccccc1C(=O)N(Cc1cccs1)C1CCS(=O)(=O)C1 (configuration not stated) was read as AI-2 QS mod inactive, SUMO Mot1 rescue active, HIF activator inactive, ALR H2O2 inh inactive and Yeast Mot1 SUMO inactive.
Screening CCCCC(=O)NCCc1ccc(S(N)(=O)=O)cc1 returned AI-2 QS mod inactive, SUMO Mot1 rescue active, HIF activator inactive, ALR H2O2 inh inactive and Yeast Mot1 SUMO inactive.
For COc1cc(/C=C(\C#N)C(=O)Nc2ccc(C(=O)O)cc2)ccc1OC(=O)c1cccc(F)c1 the results were AI-2 QS mod inactive, SUMO Mot1 rescue 827, HIF activator inactive, ALR H2O2 inh inactive and Yeast Mot1 SUMO inactive.
CN(C)C(=O)CNC(=O)C1CCCCC1 was read as AI-2 QS mod inactive, SUMO Mot1 rescue active, HIF activator inactive, ALR H2O2 inh inactive and Yeast Mot1 SUMO inactive.
`CC(=O)N1N=C(N)SC12CCCC2` gave AI-2 QS mod inactive, SUMO Mot1 rescue active, HIF activator inactive, ALR H2O2 inh inactive and Yeast Mot1 SUMO inactive.
For COc1ccc(/C=C(/C#N)C(=O)Nc2cccnc2)cc1OC the results were AI-2 QS mod inactive, HIF activator inactive and ALR H2O2 inh inactive.
`COc1ccccc1S(=O)(=O)Cc1ccc(C(=O)N2CCN(c3ccccn3)CC2)o1` gave SUMO Mot1 rescue inactive and ALR H2O2 inh inactive.
For CN(C)CCCN(C(=O)C1COc2ccccc2O1)c1nc2cc3c(cc2s1)OCO3 (configuration not stated) the results were AI-2 QS mod inactive, SUMO Mot1 rescue inactive, HIF activator inactive and ALR H2O2 inh inactive.
`OCCNCc1c(OCc2ccc(Cl)cc2)ccc2ccccc12` gave AI-2 QS mod inactive, SUMO Mot1 rescue inactive, HIF activator inactive and ALR H2O2 inh inactive.
`O=C(NCCCN1CCCCCC1)c1ccc2c(Cl)c3c(nc2c1)CCCC3` gave AI-2 QS mod inactive, SUMO Mot1 rescue inactive, HIF activator inactive and ALR H2O2 inh inactive.
Screening O=C(NCc1cccc(OC(F)(F)F)c1)C1CCC(=O)N(Cc2cccc(F)c2)C1 (configuration not stated) returned AI-2 QS mod inactive, SUMO Mot1 rescue inactive, HIF activator inactive and ALR H2O2 inh inactive.
For COc1ccc(C2CC(c3ccccc3)=NN2C(=O)COC(=O)c2cccc(N)c2)cc1 (configuration not stated) the results were SUMO Mot1 rescue inactive and ALR H2O2 inh inactive.
For O=C(c1ccc2nc(Cc3ccccc3F)oc2c1)N1CC[C@H](O)C1 the results were AI-2 QS mod inactive, SUMO Mot1 rescue inactive, HIF activator inactive and ALR H2O2 inh inactive.
Screening CC1(C)CC(=O)C/C(=N/Nc2nc3ccccc3s2)C1 returned AI-2 QS mod inactive and HIF activator inactive.
O=C1N=C(N2CCOCC2)S/C1=C\c1cccnc1 was read as AI-2 QS mod inactive, SUMO Mot1 rescue 753, HIF activator inactive and Yeast Mot1 SUMO inactive.
COc1ccc(N2CCN(C(=O)CCCC(=O)c3ccccc3)CC2)cc1 was read as AI-2 QS mod inactive, SUMO Mot1 rescue inactive, HIF activator inactive and ALR H2O2 inh inactive.
`Oc1ccc(C2=CSC3=NCCN23)cc1O` gave AI-2 QS mod inactive, SUMO Mot1 rescue 718, HIF activator inactive, ALR H2O2 inh 100 and Yeast Mot1 SUMO inactive.
`CCOc1ccccc1CN1CCN(Cc2ccon2)CC1CCO` (configuration not stated) gave AI-2 QS mod inactive, SUMO Mot1 rescue 817, HIF activator inactive and Yeast Mot1 SUMO inactive.
`CCOC(=O)c1[nH]c2ccc(Br)cc2c1NC(=O)CCN1CCN(C(=O)OCC)CC1` gave AI-2 QS mod inactive, SUMO Mot1 rescue inactive, HIF activator inactive and ALR H2O2 inh inactive.
For COc1ccccc1C(=O)NCCNc1ccc([N+](=O)[O-])cc1Cl the results were AI-2 QS mod inactive, SUMO Mot1 rescue 456, HIF activator inactive, ALR H2O2 inh inactive and Yeast Mot1 SUMO inactive.
